Shown are actives, neighbours in structure and some others; about 10% of the full set was active somewhere.
CtBP-E1A inh: blocks the CtBP interaction with E1A. AlphaScreen GST-E1A/His-CtBP binding, 1536-well; hits give low values. 340,000 tested, 0.49% active. activity change, % (no concentration beside the values); in the data active means activity change below about -65%; inconclusive means mostly about -30% to -63%; further: on the % scale 0 is the no-effect control and ±100 the full control effect
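Steps: dispense buffer (Tris pH 8.0, NaCl 300 mM, TCEP 1 mM, BSA, Tween 20); add 5X protein mix (GST-E1A, His-CtBP, 125 nM each); pin 23 nL compound; 2 h at 37 °C, dark; add 5X beads (50 ug/mL); 1 h; read.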
BAZ2B inh: BAZ2B (human) inhibition. Q9UIF8. AlphaScreen BAZ2B-H3K14Ac peptide displacement. Potency, µM (top dose mostly 114 µM), for inactives: at the top dose activity change, negative = inhibition, actives largely listed as inhibitors. 360,000 tested, 4.4% active. AID 504333; further: potency means the concentration at half of the fitted maximal effect; on the % scale 0 is the no-effect control and ±100 the full control effect; nearly all actives have a fitted effect of over 60% in size
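BAZ2B (50 nM) with biotin-H3(5-23)K14Ac peptide (50 nM) in PBS pH 7.4, 0.01% Tween-20, preformed 30 min, then compound 30 min at room temperature; top concentration 110uM. AlphaScreen streptavidin donor/nickel chelate acceptor beads (10 ug/mL final), 20 min dark, signal read.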
Six1-Eya2 inh: inhibitors of human Six1/Eya2 interaction | Q15475+O00167 | AlphaScreen GST-Six1/His-Eya2 binding, biochemical; hits give low values | activity change, % (test concentration not listed) | 360,000 tested, 0.56% active | AID 651725; in the data active means activity change below about -65%; inconclusive means mostly about -30% to -63%; further: on the % scale 0 is the no-effect control and ±100 the full control effect
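AlphaScreen luminescence read after one hour at 37 °C in darkness. Pin-transferred compounds met GST-Six1 and His-Eya2 protein (5X stock 250 nM/500 nM) plus glutathione donor and Ni-chelate acceptor beads (5X, 50 ug/mL).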
JMJD2A Tudor inh: JMJD2A Tudor domain (human) inhibition; AID 504339; O75164; Potency, µM (titrated, usually from 114 µM), for inactives: at the top dose activity change, negative = inhibition, hits mostly inhibitors; 390,000 tested, 4.4% active; AlphaScreen JMJD2A-Tudor / H3K4me3 peptide binding; further: potency means the concentration at half of the fitted maximal effect; on the % scale 0 is the no-effect control and ±100 the full control effect; nearly all actives have a fitted effect of over 50% in size
HP1b binding inh: blocks HP1-beta chromodomain binding to methylated histone tails | P83916 | AlphaScreen HP1-beta / biotin-H3K9me3 peptide binding | Potency, µM (doses to about 114 µM), for the others: top-dose activity change, negative = inhibition, hits mostly inhibitors | 390,000 tested, 0.56% active | AID 540317; further: potency means the concentration at half of the fitted maximal effect; nearly all actives have a fitted effect of over 70% in size
Target sequence (P83916 whole entry, looked up): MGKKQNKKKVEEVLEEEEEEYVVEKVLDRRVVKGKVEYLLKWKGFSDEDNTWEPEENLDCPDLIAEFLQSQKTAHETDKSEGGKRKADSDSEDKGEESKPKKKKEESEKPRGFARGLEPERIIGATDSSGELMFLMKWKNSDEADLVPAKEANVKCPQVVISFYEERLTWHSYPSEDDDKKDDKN
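HP1-beta protein (50 nM final) preincubated 30 min at room temperature with biotinylated H3(1-18)K9me3 peptide (50 nM) in PBS pH 7.4, 0.01% Tween-20, then compound added for 30 min. AlphaScreen streptavidin donor/nickel chelate acceptor beads (10 ug/mL final), 30 min dark, luminescence read.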
G9a inh: inhibitors of human histone lysine methyltransferase G9a | Q96KQ7 | G9a H3K9 monomethylation, AlphaScreen, 2 h | Potency, µM (series often up to 102 µM), inactives show at the highest dose activity, negative = inhibition, most hits filed as inhibitors | 350,000 tested, 8.8% active | AID 504332; further: potency means the concentration at half of the fitted maximal effect; on the % scale 0 is the no-effect control and ±100 the full control effect; nearly all actives have a fitted effect of over 75% in size
Target sequence (Q96KQ7 913-1193 limits assumed): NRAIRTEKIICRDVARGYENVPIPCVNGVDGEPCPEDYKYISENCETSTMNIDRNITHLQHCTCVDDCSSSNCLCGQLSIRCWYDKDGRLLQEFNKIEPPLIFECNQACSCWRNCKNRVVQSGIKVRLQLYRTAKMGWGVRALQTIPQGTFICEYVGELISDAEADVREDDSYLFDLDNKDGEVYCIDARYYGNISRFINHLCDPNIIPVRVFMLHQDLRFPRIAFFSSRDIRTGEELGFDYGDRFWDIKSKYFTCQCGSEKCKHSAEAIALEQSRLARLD
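Enzyme 20 nM + cpd, 15 min RT; add b-H3K9 pep 500 nM / SAM 20 uM; 2 h RT; anti-H3K9me1 Ab 0.5 ug/mL + SA donor / anti-rabbit acceptor beads 20 ug/mL each, 10 min; AlphaScreen read.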
Active calls of the source: *; ? = inconclusive; nt = no result given; [ ] = dose if it differs, or a comment. Unless noted, the call rests on the fitted dose curve; in most records, active means well fitted inhibition curve with a large enough effect; inconclusive means small, poorly fitted or top-dose-only effect; inactive means no such curve, though single readings can be large or run the other way.

SMILES	CtBP-E1A inh	BAZ2B inh	Six1-Eya2 inh	JMJD2A Tudor inh	HP1b binding inh	G9a inh
C#CCOCCOCCOCCNc1nc(N2CCN(C(=O)CCCCCCCCCCNC(=O)[C@H](CCCN=C(N)N)n3cc(C[C@@H](C)CC)nn3)CC2)nc(N2CCN(C(=O)CCCCCCCCCCNC(=O)[C@@H]([C@H](C)CC)n3cc(CCCCCN)nn3)CC2)n1	nt	56.2µM*	nt	nt	nt	10.4%[2.33 µM]
CN1CCN(C(=S)C(=O)Nc2ccc(Br)cc2)CC1	2.9	-18.2%	2.7	89.1µM*	?	2.51µM*
Cc1cccc(NCc2nnc(-c3ccccc3)o2)c1C	-10.5	-6.7%	-10.3	79.4µM*	-13.3%	4.6%
COc1ccc(OC(C)C(=O)Nc2cccc(OC)c2)cc1 (centres undefined)	2.0	-1.3%	30.9	-2.3%	69.1%	-37.8%[12.7 µM]
CCN(CC)S(=O)(=O)c1ccc2c(c1)N(CC(=O)N1CCN(c3ccc(F)cc3)CC1)C(=O)CO2	nt	2.1%	nt	-14.7%	13.3%	10.2%[12.7 µM]
CC(=O)Nc1cccc(C(=O)OC(C)C(=O)Nc2ccc(S(=O)(=O)N3CCCC3)cc2)c1 (centres undefined)	3.9	10.5%	-2.8	-2.9%	21.7%	50.1µM*
CCCCC(=O)NC(=S)NNS(=O)(=O)c1ccccc1	-1.5	-0.7%	-2.6	?	-18.7%	?
NC(=O)c1cc[n+](CC2=C(C(=O)O)N3C(=O)[C@@H](NC(=O)[C@H](c4ccccc4)S(=O)(=O)[O-])[C@@H]3SC2)cc1	nt	nt	nt	nt	nt	5.62µM*
CCOC(=O)Cn1c(=O)cc(C)c2c(C)nn(-c3cccc(F)c3)c21	nt	29.6%	nt	25.7%	-4.9%	51.0%[59 µM]
CCc1noc(C)c1C(=O)OCC(=O)NCc1ccc(Cl)cc1	-12.4	nt	-6.7	-3.4%	16.0%[57 µM]	nt
CC[C@]1(c2cccc(C)c2)C(=O)N(C(=O)OC)N1C(=O)OC	5.0	-37.0%	4.2	-1.4%	49.9%	39.8µM*
CCOc1ccc(-n2nc(CO)c(C(=O)NCc3ccc(Cl)cc3)n2)cc1	nt	-7.9%	nt	-2.8%	27.8%	11.4%[59 µM]
CN1CCN(c2ncnc3c2ncn3[C@H]2CN(Cc3cccnc3)C[C@@H](CO)O2)CC1	-15.5	nt	10.0	nt	nt	nt
CCOC(=O)c1c(NC(=S)Nc2cccc(C)c2)sc2c1CC(C)(C)SC2	-9.6	?	-25.3	?	?	?
COc1cccc(CNC(=O)CCc2c(C)c3cc4c(C)coc4c(C)c3oc2=O)c1	nt	-3.7%	nt	?	17.1%	3.8%[59 µM]
CCc1ccccc1NC(=O)CSc1nc2n[nH]c(C)c2c(=N)n1-c1ccc(OC)cc1	-65.2*	3.9%	-74.2*	-7.4%	33.5%	10.1%[59 µM]
CCC(=O)N1CCc2cc(CNS(=O)(=O)c3ccc(CC(C)C)cc3)ccc21	nt	0.3%	nt	-8.1%	25.1%[57 µM]	10.6%[59 µM]
COc1ccc(-c2nc3ccc(Cl)cc3c(=O)n2Cc2ccccc2)cc1COc1ccc(NC(C)=O)cc1	nt	nt	nt	-14.3%	nt	nt
CN(C)c1ccc(CNC(=O)Cc2ccc(NC(=O)N3CCCCc4ccccc43)cc2)cc1	nt	44.7µM*	nt	50.1µM*	-11.8%	12.6µM*
COC(=O)c1ccc(-c2nc3cc(Cl)c(N)cc3s2)cc1	7.5	2.0%	32.2	9.7%	45.3%	4.4%[59 µM]
Cc1ccccc1NS(=O)(=O)c1cc(C(=O)NCc2ccco2)ccc1C	-22.6	-27.2%	-13.4	-18.4%	10.6%	-10.6%[12.7 µM]
Cc1c(C(=O)N(Cc2ccc(Cl)cc2)CC2CCCO2)oc2ccc(F)cc12 (centres undefined)	nt	46.5%	nt	63.2%	114.5%	77.7%[59 µM]
C=CCn1c(-c2ccc(OC)cc2)nc2ccccc21	4.5	-12.6%	-3.3	6.1%	33.8%	-1.1%[12.7 µM]
CCC(C)NC(=O)CCn1c(-c2ccccc2)cc(C(C)=O)c1C (centres undefined)	1.7	50.1µM*	4.7	1.8%[57.1 µM]	19.1%	15.5%
CCCCCC(=O)Nc1ccc(N2CCOCC2)c(S(=O)(=O)Nc2ccc(OC)cc2)c1	3.6	8.7%	0.9	-15.0%	9.5%	11.2µM*
SMILES	CtBP-E1A inh	BAZ2B inh	Six1-Eya2 inh	JMJD2A Tudor inh	HP1b binding inh	G9a inh
CC1CCN(S(=O)(=O)N2CCC(C(=O)NCc3ccccc3Cl)CC2)CC1	nt	5.0%	nt	-16.5%	-12.1%	3.2%[59 µM]
COc1ccc(-c2noc(COc3cc(C)ccc3C)n2)cc1OC	nt	88.3%	nt	74.0%	38.9%	4.8%[59 µM]
CCOC(=O)c1ccc(S(=O)(=O)N2CCN(CC(O)COc3ccc(C#N)cc3)CC2)cc1 (centres undefined)	-5.1	56.2µM*	-2.8	20µM*	-29.6%	35.5µM*
CC(=O)c1c(C)[nH]c(C(=O)OCC(=O)Nc2cccc(S(=O)(=O)N(C)C)c2)c1C	-19.1	50.1µM*	3.6	-23.4%	48.9%	1.8%[59 µM]
COc1ccc(Nc2ncnc3sccc23)cc1	-16.0	-7.1%	-1.9	-9.2%	-1.7%	44.7µM*
COc1ccc2nc(/N=C/c3c(C)[nH]n(-c4ccc(C)cc4)c3=O)sc2c1	?	-30.6%	-75.6*	?	0.7%	?
COc1ccc(CCNC(=O)Cn2c(=O)n(-c3cc(OC)c(OC)c(OC)c3)c(=O)c3ccccc32)cc1OC	nt	3.3%	nt	-14.3%	6.2%	-7.6%[59 µM]
CCNC(=O)C(=O)N/N=C/c1cc([N+](=O)[O-])ccc1O	-94.3*	8.91µM*	-92.2*	14.1µM*	37.1%	9.4%
O=C1CCc2cc(S(=O)(=O)Nc3ccccn3)ccc2N1	nt	nt	nt	-11.6%	nt	nt
C[C@@H](C(=O)Nc1nc(-c2ccccn2)cs1)N1C(=O)C2CCCCC2C1=O (some centres undefined)	-89.6*	8.91µM*	-90.4*	50.1µM*	?	1.41µM*
COc1cc(/C=N/Nc2ccc([N+](=O)[O-])cn2)cc(OC)c1O	-11.1	-27.6%	-20.8	-22.5%	81.7%	8.91µM*
CC(C)C1Cc2c(C#N)c(N)n(C)c(=S)c2CO1 (centres undefined)	0.0	-12.6%	7.1	-12.3%	25.3%	50.1µM*
COc1ccc(N2CCN(CCNC(=O)c3ccc4c(c3)[nH]c(=S)n3c5ccccc5nc43)CC2)cc1	-6.5	?	-13.0	?	4.9%	50.1µM*
O=C(CSc1nnc(-c2ccccc2O)n1-c1ccccc1)Nc1cccc(C(=O)O)c1	-1.0	?	-22.1	-2.8%	18.4%	50.1µM*
CN1CCN(NC(=O)c2ccc(Cl)c(S(=O)(=O)Nc3ccc(Cl)cc3)c2)CC1	nt	-4.2%	-4.2	-0.3%	22.5%	-10.7%[12.7 µM]
O=C(NCc1nc2ccccc2[nH]1)C1=C[C@@H](c2ccc(C(F)(F)F)cc2)C[C@@H](OCCCCO)O1	-2.6	nt	4.5	-25.0%	29.0%	nt
CC(=O)[C@H]1CC[C@H]2C3CC=C4C[C@@H](O)CC[C@]4(C)C3CC[C@]12C (some centres undefined)	nt	nt	nt	nt	nt	16.1%[59 µM]
Oc1cccc(/C=N/N=C/c2cccc(O)c2O)c1O	-4.2	-30.9%	-18.3	-24.5%	13.8%	31.6µM*
N#Cc1ccc(N=c2ssnc2Cl)cc1	-3.5	35.5µM*	0.9	22.4µM*	7.08µM*	?
Cc1ccc(S(=O)(=O)N2CCN(C(=O)COC(=O)CCOc3cc(C)ccc3C)CC2)c(C)c1	-7.0	nt	-0.7	-13.5%	28.4%	nt
